Assay outcomes from PubChem BioAssay.
FXIa inh mix – factor XIa (human) inhibition, mixture screen; P03951; purified FXIa, fluorogenic substrate, pooled mixtures; inhibition, % at 5 µM; 0.19% of 62,000 active;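 further: each value is inhibition by a whole ten-compound pool holding the compound; 0% = enzyme with no mixture and 100% = wells lacking enzyme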
C1s block – blocks human complement C1s protease activity. 0.16% of 62,000 active. AID 538. P09871. mean inhibition % of two 10-compound mixtures (hits give high values), % at 5 µM (by protocol). purified C1s, fluorogenic AMC substrate, pooled mixtures;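 active means inhibition above 20% in each of the two 10-compound mixture wells holding the compound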;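 further: 0% = enzyme wells lacking compound mixture and 100% = no-enzyme blank wells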
HePTP inhibitor – blocks human HePTP tyrosine phosphatase; P35236; AID 521; 0.64% of 110,000 active; inhibition, % at 20 µM; recombinant HePTP phosphatase activity, OD absorbance; in the data active means inhibition above about 50%;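 further: plate controls were vehicle for no effect and reference inhibitor for full effect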
Target sequence (P35236 whole entry, looked up): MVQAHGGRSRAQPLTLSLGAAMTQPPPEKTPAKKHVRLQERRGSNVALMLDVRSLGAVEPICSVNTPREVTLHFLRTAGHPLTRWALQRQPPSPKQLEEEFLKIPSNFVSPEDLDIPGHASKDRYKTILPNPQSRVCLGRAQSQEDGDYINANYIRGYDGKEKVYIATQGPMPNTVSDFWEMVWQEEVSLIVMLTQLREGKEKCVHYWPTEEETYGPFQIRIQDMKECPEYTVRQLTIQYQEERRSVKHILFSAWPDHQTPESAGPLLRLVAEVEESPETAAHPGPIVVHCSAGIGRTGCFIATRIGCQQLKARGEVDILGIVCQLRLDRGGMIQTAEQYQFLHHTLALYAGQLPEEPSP
FXIIa inh mix – inhibitors of human coagulation factor XIIa, pooled mixtures | purified FXIIa, fluorogenic substrate | 0.2% of 62,000 active | P00748 | inhibition, % at 5 µM;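 further: 0% = enzyme without compound and 100% = no enzyme blank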
CatG inh – cathepsin G (human) inhibition; P08311; purified enzyme, AMC-tetrapeptide fluorescence, pooled mixtures; inhibition, % at 5 µM (by protocol); 0.2% of 62,000 active; AID 581;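 active means inhibition above 20% in each of the two mixture wells holding the compound; inactive means inhibition of 20% or less in either well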;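 further: 0% = enzyme control without mixture and 100% = blank lacking enzyme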
Target sequence (P08311 21-244 limits assumed): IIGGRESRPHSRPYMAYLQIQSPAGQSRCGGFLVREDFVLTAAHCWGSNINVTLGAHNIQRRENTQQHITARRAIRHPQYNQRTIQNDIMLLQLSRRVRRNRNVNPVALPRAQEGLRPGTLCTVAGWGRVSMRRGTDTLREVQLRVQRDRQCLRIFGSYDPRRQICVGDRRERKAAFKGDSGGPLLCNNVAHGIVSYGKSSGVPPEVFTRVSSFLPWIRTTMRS
PLAP activator – human PLAP activation; P05187; purified PLAP enzyme, luminescent substrate read-out; hits give high values; activation fold at 20 µM; 1.2% of 96,000 active; AID 696; in the data active means activation fold above about 2
* hit, by the source's call; . = no result shown. Shown are actives, neighbours in structure and some others; about 1.4% of the full set was active somewhere. Unless noted, no stated cut-off is given here; in the data, active means inhibition above about 20% (passing the limit was not always enough); inactive means the rest.

SMILES	FXIa inh mix	C1s block	HePTP inhibitor	FXIIa inh mix	CatG inh	PLAP activator
COc1ccc(OC)c(Nc2cc(C)nc3nc(C)nn23)c1	2	-22	5	-1	-13	2*
O=C(Cc1n[nH]c(=O)[nH]c1=O)N/N=C/c1ccc(C(F)(F)F)cc1	.	.	-12	.	.	.
CCCC12C(=O)C(C)(C(c3ccccc3)=C1c1ccccc1)C1C(=O)N(c3ccccc3Cl)C(=O)C12 (centres undefined)	.	.	-17	.	.	.
Cc1cccc(N2CCN(S(=O)(=O)c3ccc(F)cc3)CC2)c1C	.	.	5	.	.	.
COC(=O)c1c(NC(=O)c2nc3ccccc3s2)sc2c1CCN(C(C)=O)C2	-1	-43	-14	3	-9	2.1*
Cc1cccc(N2CCN(C(=O)/C=C/c3ccc(Cl)cc3)CC2)c1C	.	.	7	.	.	.
COc1ccc(NC(=O)C2CC(=O)N(c3cc(C)ccc3C)C2)cc1 (centres undefined)	67*	-6	13	2	48	1
O=C(N/N=C/c1ccco1)c1cc(-c2ccc3ccccc3c2)n[nH]1	.	.	-2	.	.	2.7*
CC(=O)c1cccc(-c2ccc(/C=C3\C(=O)NC(=O)C(C#N)=C3C)o2)c1	.	.	72*	.	.	.
CCOC(=O)C1=C(C(=O)OCC)SC(=C2C(=S)C(C)(C)N(C(=O)c3ccc(OC)cc3)c3ccccc32)S1	.	.	27	.	.	.
OCCNc1ncnc2c1c(-c1ccccc1)c(-c1ccccc1)n2Cc1ccco1	10	-37	.	0	5	2*
COc1ccc(/C=N/n2cnnc2SCc2ccccc2)cc1OC	.	.	6	.	.	.
CC(=O)Nc1ccc(C(=O)NNC(=O)CCc2ccccc2)cc1	.	.	.	.	.	1.5
O=C(c1ccc(Br)o1)N1CCN(c2ccc([N+](=O)[O-])cc2)CC1	.	.	103*	.	.	.
O=C(Nc1ccc(I)cc1Cl)c1cccc([N+](=O)[O-])c1	.	.	-8	.	.	.
Cc1ccc(C2C3=C(CC(C)(C)CC3=O)Nc3n[nH]c(C)c32)cc1 (centres undefined)	3	-16	-3	5	-3	2*
O=C(Nc1ccc(N2CCN(C(=O)c3ccco3)CC2)cc1)C(c1ccccc1)c1ccccc1	.	.	.	.	.	2.5*
O=c1c2c(nc3cc(-c4ccc(Br)cc4)[nH]n13)CCS2	.	.	52*	.	.	.
Cc1ccc(C)c(N2CCN(C(=O)Cc3cn(C)c4ccccc34)CC2)c1	.	.	.	.	.	1.3
COc1cccc(-c2cc(C(=O)NCCc3ccccc3)no2)c1	4	16	12	1	22*	0.9
O=C(CSc1ncn[nH]1)Nc1ccc(Br)cc1	.	.	9	.	.	.
C=CCn1c(Cc2nc3ccccc3[nH]2)n[nH]c1=S	-1	-23	5	6	-6	2*
CCN(CCCNc1ncnc2nc[nH]c12)c1cccc(C)c1	5	17	-2	14	10	2.1*
Cc1cc(C)cc(N2C(=O)C3C(c4ccccc4Cl)OC4(C(=O)c5ccccc5C4=O)C3C2=O)c1 (centres undefined)	.	.	-12	.	.	.
COCCCN1C(=O)/C(=C\c2ccc(SC)cc2)C(C(=O)OC)=C1C	.	.	-1	.	.	.
SMILES	FXIa inh mix	C1s block	HePTP inhibitor	FXIIa inh mix	CatG inh	PLAP activator
Cc1cc(C)c(NC(=O)c2ccc(CN3CCc4ccccc4C3)cc2)c(C)c1	.	.	.	.	.	2.3*
CN=C1S/C(=C\c2ccc(I)o2)C(=O)N1C	.	.	-5	.	.	.
O=c1oc2c(CN3CCCCCC3)c(O)ccc2cc1-c1nc2ccccc2[nH]1	-11	-47	-7	-15	-14	2.4*
O=C(Oc1ccc(/C=c2/sc3nc4ccccc4n3c2=O)cc1)c1ccc(Br)cc1	.	.	3	.	.	.
O=C(COc1ccccc1[N+](=O)[O-])Nc1ccc(N2CCOCC2)c(Cl)c1	.	.	-12	.	.	.
Cc1ccc(CNC(=O)CSc2nc3n[nH]c(C)c3c(=N)n2-c2cccc(C)c2)cc1	.	.	.	.	.	2.5*
COCc1cc(=O)[nH]c(/N=C(\N)Nc2cccc(C)c2)n1	.	.	.	.	.	2.4*
O=C(O)CC/C(=N/NC(=O)c1c[nH]c2ccccc12)c1ccccc1	.	.	7	.	.	.
COc1c(Br)cc(/C=C2\SC(=S)NC2=O)cc1Br	.	.	103*	.	.	.
C=CCn1c(-c2ccc(OC)cc2)n[nH]c1=S	.	.	4	.	.	.
c1ccc(N2Cc3cc4c(cc3C2)CN(c2ccccc2)C4)cc1	.	.	-2	.	.	.
O=c1oc2c(CN3CCOCC3)c(O)ccc2cc1-c1nc2ccccc2[nH]1	.	.	2	.	.	.
Cc1ccc(Cl)cc1N1CCN(C(=O)Cc2cn(C)c3ccccc23)CC1	.	.	.	.	.	2*
COc1cccc(C2NC(=S)NC(C)=C2C(=O)Nc2ccccc2C)c1OC (centres undefined)	.	.	-21	.	.	.
CCC1=NN2C(=N)/C(=C/c3ccc(-c4ccc(C(=O)O)cc4)o3)C(=O)N=C2S1	.	.	57*	.	.	.
Cc1cc(C)cc(NC(=O)CSc2nc3ccncc3[nH]2)c1	.	.	.	.	.	2.2*
COC(=O)C1=C(C)NC2=C(C(=O)CC(C)(C)C2)C1c1ccc(OCc2ccccc2Cl)c(OC)c1 (centres undefined)	.	.	3	.	.	.
O=C(O)c1ccc(NC(=O)c2cc(NC(=O)c3ccc(C(=O)O)cc3)cc(C(=O)Nc3ccc([N+](=O)[O-])cc3)c2)cc1	.	.	101*	.	.	.
CSCCC(/C(O)=C(\C#N)c1nc2ccccc2[nH]1)N1C(=O)c2ccccc2C1=O (centres undefined)	3	3	-3	14	5	2*
CC[C@@H](C)[C@H](NC(=O)OC(C)(C)C)c1nnc(S(=O)(=O)Cc2cc(C)ccc2C)o1	18	4	9	2	27*	1.1
O=C(NCc1ccccn1)C1CCN(Cc2cnn(-c3ccccc3)c2-n2cccc2)CC1	.	.	.	.	.	1.8
O=C(O)c1cccc(NS(=O)(=O)c2ccc3nnn(O)c3c2)c1	5	-12	9	37*	1	0.9
C=CCN1C(=O)/C(=C\c2ccc(-c3cccc(C(=O)O)c3)o2)C(=O)NC1=S	.	.	96*	.	.	.
CCCC(=O)Nc1cccc(-c2nc3ccccc3s2)c1C	.	.	4	.	.	.
Cc1c(NC(=O)c2noc3c2CCc2ccccc2-3)c(=O)n(-c2ccccc2)n1C	14	6	11	-2	41	.
SMILES	FXIa inh mix	C1s block	HePTP inhibitor	FXIIa inh mix	CatG inh	PLAP activator
COc1ccc(Br)cc1/C=C/C(=O)Nc1ccc(C(C)=O)cc1	.	.	12	.	.	.
CC(C)c1ncc(C(O)c2ccc(N(C)C)cc2)n1C (centres undefined)	.	.	2	.	.	.
Cc1cc(Oc2ccccc2)nc(OCC#N)n1	2	-3	0	38*	9	1.2
Cc1cc(C)nc(/N=C(/N)Nc2ccc(-c3ccccc3)cc2)n1	.	.	-1	.	.	.
Cc1csc(NC(=O)C(CC(C)C)NS(=O)(=O)c2ccc3c(c2)oc(=O)n3C)n1 (centres undefined)	8	16	10	-19	11	2.3*
Cn1c(=O)c2[nH]c(CN3CCN(Cc4ccccc4)CC3)nc2n(C)c1=O	.	.	.	.	.	1
COc1ccc(NC(=O)c2c(C)c(-c3ccc(C)cc3)nc3ccccc23)c(OC)c1	.	.	-4	.	.	.
CCOC(=O)CCCSc1nc2sc3c(c2c(=O)[nH]1)CCCC3	.	.	1	.	.	.
Cc1ccc(C)c(NC2=NC3(CCCC3)N=C(N)N2)c1	.	.	0	.	.	.
Cc1[nH]c2ccc(-c3nnc(SCC(=O)NCc4ccco4)n3Cc3ccccc3)cc2c1C	9	10	8	-2	8	2.1*
O=C(NCCN1CCOCC1)c1cc(-c2ccc(Br)cc2)nc2ccccc12	.	.	104*	.	.	.
CCOC(=O)c1ccc(N2NC(=O)/C(=C/c3cccc(I)c3)C2=O)cc1	.	.	-2	.	.	.
NC1=NC(=O)/C(=C/c2ccc(-c3cc([N+](=O)[O-])ccc3Cl)o2)S1	.	.	99*	.	.	.
